Bioassay records: PubChem, Broad Institute
PD-1 reverse act = reversal of PD-1 mediated T-cell inhibition; primary human CD4 T cells, PD-L1 beads, CellTiter-Glo 96 h; activation, % (concentration not given with the values); 29,000 tested, under 10 active; AID 2316; call rule not given here
NOMO-1 viab = STK33 inhibitor candidate reducing NOMO-1 cell viability; NOMO-1 AML viability, CellTiter-Glo luminescence, 72 h; inhibition, % (test concentration not listed); actives 7.5% (n = 37,000); AID 2330; in the data active = inhibition above about 80%; inconclusive = no clear call, values can overlap the other calls
STK33 kin inh = blocks human STK33 kinase activity; AID 2322; actives 0.44% (n = 27,000); ADP-Glo luminescence, MBP substrate; inhibition, % at 12.5 µM; Q9BYT3; in the data active = inhibition above about 20%; inconclusive = no clear call, values can overlap the other calls
Target sequence (Q9BYT3 whole entry, looked up): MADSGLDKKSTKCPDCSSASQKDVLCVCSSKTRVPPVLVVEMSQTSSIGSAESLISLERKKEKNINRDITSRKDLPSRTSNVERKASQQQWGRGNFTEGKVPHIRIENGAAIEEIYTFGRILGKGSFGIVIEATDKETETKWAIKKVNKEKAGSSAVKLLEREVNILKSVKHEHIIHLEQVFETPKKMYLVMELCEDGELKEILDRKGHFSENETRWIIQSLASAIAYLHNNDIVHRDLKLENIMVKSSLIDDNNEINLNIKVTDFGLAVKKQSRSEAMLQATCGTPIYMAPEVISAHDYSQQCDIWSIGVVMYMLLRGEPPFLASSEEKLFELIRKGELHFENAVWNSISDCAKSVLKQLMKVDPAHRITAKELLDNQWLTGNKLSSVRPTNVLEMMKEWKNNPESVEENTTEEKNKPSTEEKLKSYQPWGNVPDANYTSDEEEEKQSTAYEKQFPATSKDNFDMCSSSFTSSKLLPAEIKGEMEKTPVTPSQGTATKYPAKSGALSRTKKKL
Numbers stand for hits; i = inactive; ? = inconclusive; nt = no result given. The full list was thinned out, with hits kept by preference.

SMILES	PD-1 reverse act	NOMO-1 viab	STK33 kin inh
O=C1C(=O)N(CC2CCCO2)C(c2cccc(Oc3ccccc3)c2)C1C(=O)c1ccco1 (stereo unspecified)	i	i	i
COc1ccc(S(=O)(=O)N(CC(N)=O)c2ccc(F)cc2)cc1	i	i	i
NC(=O)CSc1oc(-c2ccc(F)cc2)nc1S(=O)(=O)c1ccc(Cl)cc1	i	i	i
COc1cccc(NC(=O)CSc2nnnn2C)c1	i	i	i
O=C(CC1NCCNC1=O)Nc1ccc(Cl)cc1 (stereo unspecified)	i	i	i
C[C@@H]1CN([C@H](C)CO)C(=O)Cc2cc(NC(=O)Nc3cccc4ccccc34)ccc2O[C@H]1CN(C)Cc1ccc(C(=O)O)cc1	i	i	i
CSc1nc(C)nc(N/C=C(\C#N)S(=O)(=O)c2ccc(C)cc2)n1	i	i	nt
Cc1ccc(S(=O)(=O)N(C)CC(=O)Nc2ccc(C(F)(F)F)cc2)cc1	i	i	i
COc1cc(NC(=O)c2ccccc2)c(OC)cc1NC(=O)COc1ccc(Cl)cc1Cl	i	i	i
C[C@@H]1CN([C@H](C)CO)C(=O)c2cc(NC(=O)CCC(F)(F)F)ccc2O[C@@H]1CN(C)Cc1ccc(C(=O)Nc2ccccc2N)cc1	i	104.2	nt
COc1ccc(S(=O)(=O)Nc2ccc3c(c2)CC(=O)N([C@@H](C)CO)C[C@@H](C)[C@@H](CN(C)CC2CCCCC2)O3)cc1	i	100.6	i
COc1cc(S(=O)(=O)NCc2cccnc2)ccc1Br	i	i	i
CCN(CC(=O)Nc1ccccc1C(F)(F)F)S(=O)(=O)c1ccc(C)cc1	nt	i	i
C[C@@H]1CN([C@@H](C)CO)C(=O)c2cc(NC(=O)Nc3ccc4c(c3)OCO4)ccc2O[C@@H]1CN(C)Cc1ccc(C(=O)Nc2ccccc2N)cc1	i	108.2	nt
C[C@@H]1CN([C@@H](C)CO)C(=O)c2cc(NS(=O)(=O)c3ccc(Cl)cc3)ccc2O[C@@H]1CN(C)Cc1ccc(C(=O)Nc2ccccc2N)cc1	i	110	nt
OC(Cc1cccnc1)(c1ccccc1)c1ccccc1	i	i	i
COc1cccc(NC(=O)CSc2nnc(-c3ccc(Cl)cc3)n2-c2ccc(F)cc2)c1	i	i	i
C[C@H](CO)N1C[C@H](C)[C@H](CN(C)S(=O)(=O)c2ccc(F)cc2)Oc2ccc(NC(=O)Nc3ccc(C(F)(F)F)cc3)cc2CC1=O	i	119	i
C[C@H]1CN([C@@H](C)CO)C(=O)c2cccc(NC(=O)c3cnccn3)c2O[C@H]1CN(C)Cc1ccc(C(=O)O)cc1	i	i	nt
N#Cc1cc2c(nc1SCC(=O)Nc1ccccc1OC(F)(F)F)CCCC2	nt	i	i
O=C1O[C@H](c2ccccc2)[C@H](c2ccccc2)N2[C@H]1[C@@H](C(=O)N1CCN(c3ncccn3)CC1)[C@]1(C(=O)Nc3ccc(C#CCCO)cc31)[C@H]2c1ccccc1OCCO	nt	nt	24
C[C@H](CO)N1C[C@H](C)[C@H](CN(C)S(=O)(=O)c2ccc(F)cc2)Oc2ccc(NC(=O)Nc3ccc(F)cc3)cc2CC1=O	i	126	i
C[C@H](CO)N1C[C@H](C)[C@H](CN(C)Cc2ccc(C(F)(F)F)cc2)Oc2ccc(NC(=O)Nc3cccc4ccccc34)cc2CC1=O	nt	125	i
C[C@@H]1CCCCO[C@@H](CN(C)Cc2ccc3c(c2)OCO3)[C@@H](C)CN([C@H](C)CO)C(=O)c2cc(NC(=O)Nc3ccc(F)cc3)ccc2O1	i	i	i
c1cncc(-c2nc3c4c5c(sc4ncn3n2)CCCC5)c1	i	i	nt
SMILES	PD-1 reverse act	NOMO-1 viab	STK33 kin inh
COC1=CC(C)c2c(c(OC)c3occ(C)c3c2C)C1=O (stereo unspecified)	i	i	i
Cc1cccc(C(=O)Nc2cccc(OCC(=O)O)c2)c1	i	i	i
CC(C)NC(=O)Nc1ccc2c(c1)CC(=O)N([C@H](C)CO)C[C@@H](C)[C@@H](CN(C)S(=O)(=O)c1ccc(F)cc1)O2	nt	i	i
Cc1ccc(CN(CC(=O)O)S(=O)(=O)c2ccc(Br)cc2)cc1	i	i	i
Cc1ccc(N(C(C)C(=O)Nc2ccccc2C(=O)N2CCCC2)S(C)(=O)=O)cc1 (stereo unspecified)	i	i	i
CCC(C)S(=O)(=O)c1oc(-c2ccc(C)cc2)nc1S(=O)(=O)c1ccccc1 (stereo unspecified)	i	116	i
COc1ccc(OC)c(S(=O)(=O)Nc2ccc(NC(C)=O)cc2)c1	nt	i	i
COc1c(CC=C(C)C)c2c(c3oc(=O)c(-c4ccc(OC(C)=O)cc4)c(OC(C)=O)c13)C=CC(C)(C)O2	i	i	i
COc1ccc(C)cc1NC(=O)C(=S)NCc1ccco1	i	i	i
Cc1cc(N(CC(=O)Nc2cccc([N+](=O)[O-])c2)S(C)(=O)=O)ccc1Br	i	i	i
C[C@@H]1CN([C@@H](C)CO)C(=O)c2cc(NC(=O)Nc3cccc4ccccc34)ccc2O[C@@H]1CN(C)Cc1ccc(C(=O)Nc2ccccc2N)cc1	i	110.3	nt
COC1=CC(=O)O[C@@H](CCc2ccccc2)[C@H]1O	i	i	i
COc1ccc(OCC(O)Cn2cnc3ccccc32)cc1 (stereo unspecified)	i	i	i
Cc1ccc(S(=O)(=O)c2nc(-c3ccccc3)oc2NCCN2CCOCC2)cc1	nt	i	i
CCCOc1ccc2nc(NC(=O)OC)[nH]c2c1	nt	104	i
C[C@@H]1CCCCO[C@@H](CN(C)Cc2ccc(C(F)(F)F)cc2)[C@@H](C)CN([C@H](C)CO)C(=O)c2cc(NC(=O)c3ccccc3)ccc2O1	i	93	i
C[C@H](CO)N1C[C@H](C)[C@H](CN(C)C(=O)Nc2ccc(C(F)(F)F)cc2)Oc2ccc(NC(=O)Nc3cccc4ccccc34)cc2CC1=O	nt	i	i
Cc1noc(C)c1S(=O)(=O)N(C)C[C@H]1OCCCC[C@@H](C)Oc2ccc(NC(=O)Nc3ccc(C(F)(F)F)cc3)cc2C(=O)N([C@H](C)CO)C[C@@H]1C	i	104	i
CC(Oc1ccc(C(C)(C)C)cc1)c1nc(-c2cccnc2)no1 (stereo unspecified)	i	81	i
O=C(CSc1nnc(-c2ccncc2)n1-c1ccccc1)Nc1ccc(Br)cc1C(F)(F)F	i	i	i
Cc1cc(Br)ccc1NC(=O)CN(C)S(=O)(=O)c1ccc(Cl)cc1	i	i	i
C[C@@H]1CN([C@H](C)CO)C(=O)Cc2cc(NC(=O)Nc3ccc(F)cc3)ccc2O[C@H]1CN(C)S(=O)(=O)c1ccccc1	nt	i	i
COc1cccc2c1C(c1ccc3c(c1O)C(=O)CC(C)C3O)OC2=O (stereo unspecified)	i	i	i
C[C@@H]1CN([C@H](C)CO)C(=O)c2cccc(NC(=O)CCCCCC(=O)Nc3ccccc3N)c2O[C@@H]1CN(C)S(=O)(=O)c1ccccc1	i	i	nt
CCn1c(SCC(=O)O)nnc1-c1c[nH]c2ccccc12	i	i	i
SMILES	PD-1 reverse act	NOMO-1 viab	STK33 kin inh
COc1ccc(CCn2cnc3oc(-c4ccccc4)c(-c4ccccc4)c3c2=N)cc1OC	i	i	nt
N#Cc1cnc2c(C(N)=O)cnn2c1N	i	i	nt
C[C@@H]1CN([C@@H](C)CO)C(=O)c2cc(NC(=O)Nc3ccc4c(c3)OCO4)ccc2O[C@H]1CN(C)Cc1ccccc1	nt	i	nt
CNc1nc(NC(C)C)nc(Oc2ccc(=O)[nH]n2)n1	i	i	i
COc1ccc(NC(=O)Nc2ccc3c(c2)C(=O)N([C@H](C)CO)C[C@H](C)[C@@H](CN(C)Cc2ccc(C(F)(F)F)cc2)OCCCC[C@@H](C)O3)cc1	nt	110	i
C[C@@H]1CN([C@H](C)CO)C(=O)c2cccc(NC(=O)CCCCCC(=O)Nc3ccccc3N)c2O[C@@H]1CN(C)S(=O)(=O)c1ccc(Cl)cc1	i	94.6	nt
C[C@@H]1CN([C@@H](C)CO)C(=O)c2cccc(NC(=O)Nc3ccccc3)c2O[C@@H]1CN(C)Cc1ccccc1	i	i	nt
